# Sampled rows, rich in hits. Any-hit rate of the full collection: about 32%.
# CYP2C19 act = human CYP2C19 activators, primary screen, biochemical, luminescence. 96,000 tested, under 10 active. Cytochrome P450 2C19 (Homo sapiens), P33261. recombinant CYP2C19, luciferin-H EGE luminescence; active compounds read high; 0 = fully inhibited enzyme, 1 = untreated enzyme. activation factor at 5 µM;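 active = activation factor of at least 2 at 5 µM in the primary screen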;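 also: 0 = wells with 2.5 mM tranylcypromine and 1 = vehicle-only wells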
# PostGolgi yeast = phenotypic screen on post-Golgi transport, primary screen; hit rate 0.9% among 98,000; inhibition, % at 10 µM; AID 739, 2007; post-Golgi transport phenotypic cell assay;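 also: yeast cells grown in 1536-well plates; yeast grown about 18 h at 30C before absorbance read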
# PostGolgi ctrl = growth inhibition of yeast control strain, primary screen, counter-screen for post-Golgi transport modulator project; efflux-deficient yeast background strain, growth absorbance A615, 16 h; inhibition, % at 10 µM; hit rate 5% among 98,000
# CYP2C9 activ = human CYP2C9 activators, primary screen, biochemical, luminescence. Cytochrome P450 2C9 (Homo sapiens), P11712. recombinant CYP2C9, luciferin-H conversion; active compounds read high; factor 1 = untreated enzyme, 0 = blocked. activation factor at 5 µM. hit rate 1.4% among 96,000. AID 1024, 2008;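 active = activation factor of 2 or more for CYP2C9 at a 5 µM dose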;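 also: 0 = sulfaphenazole-blocked wells and 1 = vehicle-only wells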
# Target sequence (P11712 whole entry, looked up): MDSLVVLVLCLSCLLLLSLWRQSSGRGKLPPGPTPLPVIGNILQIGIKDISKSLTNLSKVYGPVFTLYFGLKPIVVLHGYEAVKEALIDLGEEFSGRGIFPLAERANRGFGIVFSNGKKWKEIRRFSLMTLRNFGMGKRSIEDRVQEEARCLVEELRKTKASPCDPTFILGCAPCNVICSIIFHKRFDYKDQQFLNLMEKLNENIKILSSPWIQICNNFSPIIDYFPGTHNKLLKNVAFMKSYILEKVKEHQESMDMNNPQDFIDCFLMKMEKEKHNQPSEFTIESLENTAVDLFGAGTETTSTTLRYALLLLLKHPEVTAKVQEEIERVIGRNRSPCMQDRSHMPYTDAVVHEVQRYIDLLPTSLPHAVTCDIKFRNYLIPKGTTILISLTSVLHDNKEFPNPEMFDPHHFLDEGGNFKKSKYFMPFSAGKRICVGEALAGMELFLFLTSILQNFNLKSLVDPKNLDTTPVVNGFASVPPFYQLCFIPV
# CYP2C19 inh = blockers of cytochrome P450 2C19 activity – biochemical, luminescence, ADME assay, primary screen; inhibition, % at 5 µM; CYP2C19 Supersomes, luciferin-H EGE luminescence, 30 min; hit rate 21% among 96,000; P33261; AID 778, 2007;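 active = CYP2C19 inhibition above a set limit at 5 µM in the primary screen, cut at about 50% in these data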;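 also: plate controls were negative control wells for no effect and 2.5 mM tranylcypromine positive control for full effect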
# CYP2C9 inh = blockers of cytochrome P450 2C9 activity – biochemical, luminescence, ADME assay, primary screen; P11712; CYP2C9 Supersomes, luciferin-H conversion; inhibition, % at 5 µM; hit rate 20% among 96,000; AID 777, 2007;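 active = blocking of liver enzyme CYP2C9 beyond about 50% at 5 µM, limit read from the data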
# * hit, by the source's call. Rule as the data show it, unless noted: active = inhibition above about 30%; inactive = the rest.
SMILES,CYP2C19 act,PostGolgi yeast,PostGolgi ctrl,CYP2C9 activ,CYP2C19 inh,CYP2C9 inh
O=S(=O)(NCCc1cn2ccccc2n1)c1ccc2c(c1)OCCO2,0.3,2,0,1.2,70*,-18
Cn1c(SCC(=O)Nc2ccccc2-c2ccccc2)nnc1-c1ccco1,0.4,7,2,0.5,60*,45
O=C1c2ccccc2CCC12N=NCC2c1ccc(Cl)cc1 (stereo not given),0.2,1,5,0.8,84*,15
O=C(CNC(=O)OCc1ccccc1)NCC(=O)N1CCCC1C(=O)OCc1ccccc1 (stereo not given),1,3,-6,0.9,0,5
CCOCCOC(=O)C1=C(C)N(C)C(=O)NC1c1ccccc1Cl (stereo not given),0.5,0,4,0.9,54*,12
Cc1cc2ccccc2n1CCNC(=O)c1ccc(S(=O)(=O)N2CCOCC2)cc1,0.9,3,5,0.7,12,32
COC(=O)c1c(CSc2cccc(C)c2)noc1C(=O)NCc1ccco1,0.2,13,8,0.2,82*,78*
CC(C)N(Cc1nc(-c2ccc(Cl)cc2)no1)C(=O)CN(C)S(=O)(=O)c1ccc(Cl)cc1,0.4,-3,52*,0.1,62*,89*
COc1ccc(C(C)=O)cc1COC(=O)c1cc(C)oc1C,0.4,-4,21,0.3,61*,66*
N#C/C(=C/c1ccc(Sc2nc3ccccc3[nH]2)o1)c1cccc(F)c1,0.1,2,55*,0,92*,95*
COc1ccc(OCCn2cncn2)cc1,1,0,1,1.1,-2,-13
CC1=C(C(=O)OC(C)C)C(c2cccnc2)C2=C(CCCC2=O)N1 (stereo not given),0.5,-1,23,0.7,46,32
CC1CCC2C(C1)c1sc(=O)[nH]c1SC2(C)C (stereo not given),1,5,66*,0.9,4,6
CN(C)S(=O)(=O)c1ccc(C(=O)Nc2ccnn2C2CCCCC2)cc1,1,-3,-1,0.4,-4,63*
Cc1cc(C)c2cc(C#N)c(N3CCCC3)nc2c1,0.8,-1,13,1,18,1
Cc1cccc(OCC(=O)NC(C)C(=O)N/N=C/c2c(OCc3ccccc3)ccc3ccccc23)c1 (stereo not given),0.5,6,12,0.1,49,89*
COc1ccc(CNC(=O)C(C)OC(=O)c2cccn2C)cc1 (stereo not given),0.2,0,-2,0.6,78*,36
CN(CC(=O)N1CCN(c2ccccc2F)CC1)S(=O)(=O)c1cnc[nH]1,0,16,7,0,99*,100*
CCCSc1nnc(Nc2ccccc2C)s1,0.7,4,10,0.7,28,29
NC(=O)C1CCN(C(=O)Cn2cccc2C(=O)c2ccccc2)CC1,1,7,1,1,-4,1
CC12CCC(C(=O)NCc3ccc4c(c3)OCO4)(C(=O)C1=O)C2(C)C (stereo not given),0.4,2,5,0.7,56*,30
CCOC(=O)C1=C(CN2CCSCC2)NC(=O)NC1c1cc(C)ccc1C (stereo not given),0.6,-5,30,0.4,38,56*
CC(C)(C)c1nnc2sc(SCCN3C(=O)c4ccccc4C3=O)nn2c1=O,0.8,-16,-5,0.5,22,47
Cc1cc(N2CCCC2=O)c(N)cc1N,1.1,-9,-2,1.2,-14,-18
Cc1nn(C)c(Cl)c1NC(=O)OCc1ccccc1,0.7,-4,-9,1.5,33,-49
SMILES,CYP2C19 act,PostGolgi yeast,PostGolgi ctrl,CYP2C9 activ,CYP2C19 inh,CYP2C9 inh
COc1cccc(C2CC(C(F)(F)F)n3ncc(C(=O)NCc4ccco4)c3N2)c1 (stereo not given),0.3,-3,17,0.2,67*,83*
O=C1CC(Sc2nnnn2-c2ccccc2)C(=O)N1c1cccc(Cl)c1 (stereo not given),0.7,6,16,0.7,27,34
C#CCOC(=O)c1ccc(-n2cncn2)nc1,0.2,-1,3,0.7,82*,33
COCCNC(=O)c1c[nH]c2ccc(S(=O)(=O)N3CCC4(CC3)OCCO4)cc2c1=O,0.9,6,6,0.8,12,20
COc1ccc(NC(=O)c2oc3ccccc3c2NC(=O)c2ccc3c(c2)OCO3)cc1,0.6,-7,13,0.5,36,55*
CCCCN(CC)c1nc(N)c(C#N)c(CC#N)c1C#N,0.4,20,15,0.1,64*,85*
O=C(CCN1C(=O)c2ccccc2C1=O)OCn1nnc2ccccc2c1=O,1,-1,12,1.3,-3,-26
O=C(CCc1nc(-c2ccccc2)no1)NCC1CCCO1 (stereo not given),1.1,-1,5,1.2,-8,-16
N#C/C(=C\C1CC2C=CC1C2)c1nc2ccccc2[nH]1 (stereo not given),0.9,-1,4,0.6,12,41
O=C(Nc1ccc(Cl)c(Cl)c1)OCCNC(=O)c1cccc(Cl)c1,1,3,9,0.6,2,41
N#Cc1c(NC2CCCCC2)nc(-c2ccco2)c2c1CCCC2,1,4,12,0.8,1,20
Cc1nc(CS(=O)(=O)c2ccccc2)cc(Sc2ccc(Cl)cc2Cl)n1,0.7,5,37*,0.5,32,50*
O=C(COC(=O)Cc1ccc(S(=O)(=O)N2CCOCC2)s1)Nc1ccc2c(c1)OCO2,0.9,-6,-3,0.8,8,21
CC1Cc2cc(/C(O)=C3\C(=O)C(=O)N(CCN(C)C)C3c3ccccc3F)ccc2O1 (stereo not given),1,18,-10,1.1,-4,-5
CCC(=O)Nc1nnc(CSCc2ccc(F)cc2)s1,0.7,-9,-1,0.9,35,6
Cc1nc(SC2C=CS(=O)(=O)C2)n[nH]1 (stereo not given),1,-7,-7,1,1,1
Cn1ccnc1C(O)c1ccc(OCc2ccccc2)cc1 (stereo not given),0.5,-1,5,0.9,51*,14
COc1ccc(Cl)cc1Nc1nc(-c2sc(NC(=O)c3ccccc3)nc2C)cs1,0.6,-9,-6,0.3,37,68*
COC(=O)c1ccc2c(c1)S(=O)(=O)NC(=NCc1ccco1)S2,0.8,1,6,1.2,22,-22
COc1ccc(/C=C\C(=O)CC(O)(c2ccccc2)C(F)(F)F)cc1 (stereo not given),0.6,-4,38*,0.8,42,19
COc1ccc(S(=O)(=O)NCc2ccccc2Cl)cc1OC,0,-3,-1,2.3*,95*,-131
CC1CCN(S(=O)(=O)c2ccc(S(=O)(=O)NCc3ccccc3)cc2)CC1,1,-3,9,1,-2,-4
